KLF5 inhibitor = suppresses KLF5 promoter-driven expression | AID 1700 | DLD-1 KLF5 promoter-luciferase reporter, luminescence | inhibition, % at 5 µM | 0.23% of 290,000 active;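 active means inhibition above a per-plate limit of that plate's mean compound inhibition plus 3 SD, cut at about 60% in these data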;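 further: 0% = DMSO wells and 100% = LY294002 at 200 µM; higher means less KLF5 promoter-driven luciferase light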
APP 5UTR inh = APP translation inhibition; SH-SY5Y APP 5'UTR-luciferase reporter, luminescence; inhibition, % at 2 µM; AID 1285; 0.82% of 190,000 active;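 active means inhibition above a set limit, derived from the sample mean plus 3 SD, cut at about 45% in these data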
Ba/F3 V617F tox = lowers viability of Ba/F3 cells expressing EpoR and JAK2V617F | ATP luminescence | inhibition, % at 5.6 µM | 1.1% of 220,000 active | AID 1446;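 active means inhibition above the campaign mean plus 3 SD over all tested compounds, cut at about 24% in these data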;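 further: cytokine-independent growth of Ba/F3 cells driven by EpoR plus mutant JAK2; 0% = DMSO-treated cells and 100% = JAK inhibitor I control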
IEC-6 tox = IEC-6 cytotoxicity, counter-screen for KLF5 inhibitors | luminescence viability | inhibition, % at 5 µM | 0.78% of 290,000 active | AID 1825; in the data active means inhibition above about 22%;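 further: 0% = plate median of test compound wells and 100% = cytotoxic reference compound wells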
BaF3 parental = parental Ba/F3 viability inhibition as JAK2V617F counter-screen | inhibition, % at 5.6 µM | 1.1% of 220,000 active | CellTiter-Glo ATP luminescence;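 active means inhibition above a per-campaign cutoff, the mean inhibition of all tested compounds plus 3 SD, cut at about 27% in these data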;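 further: 0% = DMSO wells and 100% = JAK Inhibitor I control wells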
aSyn 5UTR inh = MLPCN primary screen, SNCA 5' untranslated region. alpha-synuclein 5'UTR reporter, inhibitor activity. inhibition, % (tested at 7.5 µM). 0.82% of 300,000 active. AID 1813; in the data active means inhibition above about 60%;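 further: H4 neuroglioblastoma cells stably carrying SNCA 5'UTR luciferase fusion; 0% = DMSO wells and 100% = positive control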
The depositor's hits bear a star; ? = inconclusive; / = no result given. A selection: hits, their analogues and other compounds. The true share with any hit is near 2.2%.

SMILES | KLF5 inhibitor | APP 5UTR inh | Ba/F3 V617F tox | IEC-6 tox | BaF3 parental | aSyn 5UTR inh
Cc1ccsc1C(=O)N1CCN(S(=O)(=O)c2cccc(F)c2)CC1 | / | / | / | / | / | 20
CCCCCCCCCCCCCCCC[n+]1ccc(/C=N/O)cc1 | 15 | 22 | 98* | -1 | 64* | /
CCN1CCN(Cc2ccc(NC(=O)c3cc(NC(=O)c4cc(-c5ccc(OC)cc5)n[nH]4)cc(OC)c3)cc2C(F)(F)F)CC1 | / | / | / | / | / | 106*
O=C(Nc1ccc(OCc2ccccc2Cl)cc1)c1cccnc1 | -1 | / | / | 17 | / | 90*
Cc1ncc([N+](=O)[O-])n1CC(=O)Nc1ccc2c(c1)OCO2 | -6 | -8 | 3 | 3 | 3 | -7
O=C(NNc1cc(N2CCOCC2)nc(N2CCOCC2)n1)c1ccc(Cl)c(Cl)c1 | -27 | 8 | -2 | -4 | 5 | -4
Cn1nnnc1Sc1ncnc2scc(-c3ccc(F)cc3)c12 | -3 | 0 | 27* | 31* | 7 | -89
CC1(C)N=c2ccc([N+](=O)[O-])c(N)c2=[N+]1[O-] | -12 | / | 69* | -2 | 63* | 21
COC(=O)C(Cc1ccc(OC(=O)c2ccc(Cl)cc2)cc1)N1Cc2ccccc2C1=O (configuration not stated) | -45 | -48 | 2 | 4 | 96* | -124
O=C(OCc1cnc(Cl)s1)c1ccccc1Cl | -24 | -8 | 1 | -15 | 8 | -19
O=C(Nc1ncc(Cc2ccc(SC(F)F)cc2)s1)c1ccc(OC(F)F)cc1 | 0 | 94* | -4 | 5 | 3 | -129
Cc1cc(C(=O)N/N=C/c2ccc([N+](=O)[O-])s2)n[nH]1 | 12 | / | 6 | 3 | 3 | 79*
COc1cccc(/C=N/Nc2nc(Nc3ccc([N+](=O)[O-])cc3)nc(N3CCCC3)n2)c1O | -6 | 43 | -1 | 1 | 3 | 65*
O=Cc1cccnc1SCc1ccccc1 | / | / | / | / | / | -39
Cc1c(NC(=O)c2ncn[nH]2)cccc1-c1nc2ccccc2s1 | -32 | 1 | -3 | -3 | 4 | -49
CCC(=O)Nc1c(-c2ccccc2Cl)c(=O)c2ccccc2n1CC | -25 | / | / | -4 | / | -7
O=C(Cn1ccc([N+](=O)[O-])n1)N1CCCCC1 | -2 | 0 | -2 | 4 | 43* | 26
O=C(Nc1cc(Cl)ccc1-n1cncn1)c1cccs1 | / | / | / | / | / | 40
CCOC(=O)c1ccccc1Nc1cn(C(C)=O)c2ccccc12 | 3 | -6 | 1 | 1 | 6 | 26
C=C(C)COc1ccc(-c2[nH]ncc2-c2ccccc2OC)c(O)c1 | -7 | -7 | -2 | 0 | 2 | -34
Clc1ccccc1OCc1nnc(-c2ccccc2Br)o1 | -119 | -95 | 2 | 1 | 6 | -173
COc1ccc(/C=N/NS(=O)(=O)c2ccc(C)cc2)cc1OC(=O)c1ccccc1 | -22 | -9 | -1 | -1 | 3 | /
COc1cccc(-c2cn3nc4c(nc3n2)CCCC4)c1 | -1 | -170 | -6 | 8 | 1 | 104*
Cc1ccc(CSc2ncnc3ccccc23)cc1 | -2 | -21 | 4 | -1 | 3 | -30
COc1ccccc1NS(=O)(=O)c1cccc(C(=O)NC2CCN(Cc3ccccc3)CC2)c1 | / | / | / | / | / | 83*
SMILES | KLF5 inhibitor | APP 5UTR inh | Ba/F3 V617F tox | IEC-6 tox | BaF3 parental | aSyn 5UTR inh
Cc1ccc(NC(=O)CCN2CCC(C(N)=O)CC2)cc1 | -30 | / | / | -6 | / | 1
CC(=O)Nc1ccc(NC2=C(Cl)C(=O)c3ccccc3C2=O)cc1 | 12 | 89* | -3 | 3 | 2 | -40
CCOc1ccc(-c2cc(CCCC(=O)NCc3ccco3)no2)cc1 | -9 | 41 | -2 | -1 | -1 | 73*
COc1ccc(N(C(=O)CCl)C(C(=O)NCCc2ccccc2)c2cccs2)cc1 (configuration not stated) | 6 | 16 | 102* | 41* | 30* | -16
OC(COc1ccccc1)CN1CCCCCC1 (configuration not stated) | 5 | -13 | 0 | 11 | 81* | -7
COc1ccc2[nH]c(=O)c(CN(Cc3cccs3)S(=O)(=O)c3c(C)ccc4nsnc34)cc2c1 | -15 | -10 | -2 | -1 | 1 | 89*
CC1CCCC(C)N1C(=O)COC(=O)Cn1cnc2c1c(=O)n(C)c(=O)n2C (configuration not stated) | / | / | / | / | / | -10
N/C(=N/O)c1ccccc1N1CCC(Cc2ccccc2)CC1 | -5 | -45 | 72* | -8 | 69* | 10
COc1cc(SC)ccc1C(=O)Nc1ccc(Cl)cn1 | -134 | -148 | 0 | -1 | 3 | 100*
O=C(Nc1ccncc1)c1ccc(Cl)c(S(=O)(=O)N2CCCC2)c1 | / | / | / | / | / | -14
CCCc1n(CC(O)COCC2CC=CCC2)c2ccccc2[n+]1C (configuration not stated) | 1 | -7 | 33* | -2 | 66* | 8
CCN(CC)c1ccc(/C=N/NC(=O)Cc2cccs2)c(O)c1 | -19 | 64* | 1 | 7 | 8 | ?
CCOC(=O)C1CCCN(C(=O)c2ccc(NC(=O)CC3SC(N4CCCC4)=NC3=O)cc2)C1 (configuration not stated) | / | / | / | / | / | 13
CC(C)C(=O)Nc1ccccc1C(=O)OCC(=O)c1ccc2c(c1)OCCO2 | -1 | -31 | 7 | 4 | 5 | -2
Cc1cc(N2C(=O)C(O)=C(C(=O)c3ccc(C)o3)C2c2ccc([N+](=O)[O-])cc2)no1 (configuration not stated) | -9 | / | / | -3 | / | -14
Cc1nnn(-c2nonc2N)c1C(=O)N/N=C/c1cccc2ccccc12 | 0 | -4 | -4 | 5 | 3 | 6
CCCCCCCCCCOC(=O)Cn1c(COc2ccc(Cl)cc2)[n+](C)c2ccccc21 | -21 | / | / | 3 | / | 83*
COc1ccc(C2c3cc(OC)c(OC)cc3CCN2C(=O)c2ccccc2)cc1OC (configuration not stated) | -13 | / | / | -2 | / | 3
CC1C/C(=C\c2cccnc2)C(=O)/C(=C/c2cccnc2)C1 (configuration not stated) | 20 | 96* | 7 | 14 | -5 | /
CC(C)c1ccc(NC(=O)C(c2ccc3c(c2)OCO3)N2CCN(C(=O)c3ccco3)CC2)cc1 (configuration not stated) | 6 | -14 | 0 | 1 | 8 | 10
O=[N+]([O-])c1cccc(-c2nnc(-c3ccccc3)o2)c1 | -77 | -115 | -2 | -4 | 5 | 68*
CSc1ccccc1OCc1cc(C(=O)NCCc2ccco2)no1 | -44 | / | / | 1 | / | -40
CCn1c(O)c(N=NC(=O)CNC(=O)c2ccccc2F)c2ccccc21 | 8 | / | / | -2 | / | -12
O=C(Nc1nc(-c2ccccn2)cs1)c1cccc(-n2cnnn2)c1 | 9 | / | 53* | 16 | 63* | 83*
CN(Cc1ccccc1)c1nc(N)nc(Cl)c1C=O | -13 | 3 | -1 | -5 | 1 | -22
CCC/C=N/NC(=O)c1[nH]c2c([N+](=O)[O-])cccc2c1C | 7 | 89* | -5 | 9 | 2 | 21
